An excerpt weighted towards active compounds, which were near 4.5% of everything screened.
PfHsp90 yeast 2 – reduces growth (ATP signal) of yeast expressing P. falciparum Hsp90; S. cerevisiae expressing PfHsp90, BacTiter-Glo ATP, 48 h; yeast lacking PDR1 and PDR3 efflux regulators; 310,000 tested, 0.32% active; inhibition, % at 9.4 µM; AID 504621;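 active = every replicate shows inhibition above about 80%, whatever the replicate mean, limit read from the data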;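 also: 0% = DMSO neutral controls and 100% = 20 µM radicicol positive controls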
tim23-1 inh – growth inhibitors of tim23-1 mutant yeast. S. cerevisiae tim23-1 growth, BacTiter-Glo luminescence, 24 h. inhibition, % at 20 µM. 330,000 tested, 1.3% active. AID 463212;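 active = growth inhibition of the mutant yeast at or above 50%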;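 also: temperature-sensitive mutant grown at 25 °C; plate controls were DMSO-treated mutant yeast for no effect and medium wells lacking yeast for full effect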
NALP3 yeast inh – NALP3 inhibition in yeast; Yeast reconstituted NLRP3/ASC/caspase-1, beta-gal luminescence, 24 h; inhibition, % at 10 µM; 330,000 tested, 0.39% active; AID 2825;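 active = inhibition of 50% or more; inactive = inhibition below 50%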;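 also: plate controls were induced DMSO wells for no effect and uninduced yeast grown without galactose for full effect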
TIM10 inh – TIM10 yeast growth inhibition; 330,000 tested, 1.4% active; S. cerevisiae TIM10 strain growth, BacTiter-Glo luminescence, 24 h; inhibition, % at 10 µM;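 active = inhibition of 40% or more at the single tested concentration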;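 also: wild-type TIM10 isogenic control strain grown at permissive 25 °C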
tim10-1 inh – inhibits growth of tim10-1 mutant yeast. S. cerevisiae tim10-1 ts strain growth, BacTiter-Glo, 24 h. inhibition, % at 20 µM. 330,000 tested, 2.2% active. AID 463190;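 active = inhibition of at least 40%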;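 also: mutant grown at 25 °C; 0% = DMSO wells with yeast and 100% = wells holding no yeast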
SKKanGAS inh – inhibitors of SKKanGAS S. pyogenes growth in kanamycin (SK-promoter or general growth effect); BacTiter-Glo, 6 h; inhibition, % at 7.5 µM; 300,000 tested, 1.3% active; AID 1662;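 active = mean replicate score, as percent of positive control median, at least 50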;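 also: strain carries kanamycin resistance gene driven by streptokinase promoter and grows in 40 µg/ml kanamycin; loss of luminescence reflects streptokinase promoter inhibition or plain growth inhibition; 0% = median of DMSO wells and 100% = positive control at its reference dose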
An asterisk follows results filed as active; nt = no result shown.

SMILES | PfHsp90 yeast 2 | tim23-1 inh | NALP3 yeast inh | TIM10 inh | tim10-1 inh | SKKanGAS inh
CCC(=O)Nc1ccc(C(=O)COC(=O)Cc2ccsc2)cc1 | -9 | 23 | 9 | 17 | 20 | nt
O=S(=O)(N[C@H]1C[C@@H](NS(=O)(=O)OCC(Cl)(Cl)Cl)C2CCCCC21)OCC(Cl)(Cl)Cl (stereo not given in full) | 15 | nt | nt | nt | nt | 93*
COC(=O)c1ccc(N/C=C/C(=O)c2ccccc2)cc1 | 4 | 12 | 12 | -6 | 5 | 10
Cc1cc(N2CCC(C)CC2)nc(-n2nc(C)cc2C)n1 | 18 | 38 | 33 | 19 | 38 | 95*
CC(C)c1ccc(NC(=S)NC2CCCCCC2)cc1 | -2 | 34 | 21 | 37 | 21 | 16
COc1cc(/C=C/c2ccc3cccc(O)c3n2)cc(OC)c1OC | -10 | 20 | 8 | 17 | 10 | 96*
COc1cc(C)c(C(=O)CC(=O)c2c(C)cc(OC)cc2C)c(C)c1 | nt | 7 | -1 | 25 | 32 | 96*
CCC(NC(=O)Cc1c(C)c2c(cc(C)c3c(C)c(C)oc32)oc1=O)C(=O)O (stereo not given) | 3 | 12 | -2 | 2 | 7 | 6
CC(=O)Nc1ccc2ccccc2c1[N+](=O)[O-] | 5 | nt | nt | nt | nt | nt
Cc1ccccc1OCC(=O)NCCCNC(=O)c1ccccn1 | 8 | 13 | 6 | 9 | -16 | -4
Cc1ccc(O)c(NC(=S)NC(=O)c2ccc(-c3ccc(Cl)cc3)o2)c1 | 122* | 23 | 34 | 1 | 15 | 96*
CCOc1ccc(C(=O)NC(=S)N(Cc2ccccc2)Cc2ccccc2)cc1 | nt | nt | nt | nt | nt | 98*
CC(C)C(=O)Nc1ccc(NC(=S)NC(=O)c2ccccc2F)cc1 | -19 | 13 | 14 | -10 | 1 | 5
CN(C)C(=O)C(=O)c1c(-c2ccccc2)cc2ccccn12 | nt | 19 | 18 | 17 | 22 | 5
CCOC(=O)c1cc(-c2ccc(OC(F)F)cc2)nc2nc(SC)[nH]c(=O)c12 | 13 | 27 | 2 | -5 | 20 | 3
O=C(NC(=S)Nc1cc(Cl)ccc1O)c1cccc(Br)c1 | 4 | 31 | 13 | 9 | -7 | 108*
Cc1cccc(Cn2cnc3c(nnn3Cc3ccc(Cl)cc3)c2=O)c1 | 34 | 9 | 13 | -18 | -1 | 0
FC(F)(F)c1cccc(Nc2nc(N3CCCC3)nc(N3CCCC3)n2)c1 | 0 | 3 | 12 | 16 | 22 | 75*
CC(=O)Oc1ccccc1C(=O)C=Cc1cccc([N+](=O)[O-])c1 | 106* | nt | nt | nt | nt | nt
CN1C(=O)[C@@H]2C[C@@]3([C@@]45C[C@H]6C(=O)N(C)[C@@H](Cc7ccccc7)C(=O)N6[C@@H]4Nc4ccccc45)c4ccccc4N[C@H]3N2C(=O)[C@@H]1Cc1ccccc1 | 34 | 7 | 8 | -1 | -2 | 2
Cc1ccc2nc(NC(=O)c3ccc(NS(=O)(=O)c4cccs4)cc3)sc2c1 | -15 | -4 | 22 | -2 | 9 | 62*
O=S(=O)(Cc1cc(NCc2ccccc2)nc(-c2ccccn2)n1)c1ccccc1 | -18 | -15 | 24 | -1 | 10 | 56*
Cc1c(C(=O)N(C)C)sc2nc(-c3ccccn3)[nH]c(=O)c12 | 20 | 0 | 12 | -12 | -3 | 0
COc1ccc(OCC(=O)NNC(=S)NC(=O)C2CC2)cc1 | -24 | -21 | 18 | 5 | 9 | 63*
CC12CCC(C/C1=N\N=C1\NC(=O)/C(=C\c3ccc(Cl)cc3)S1)C2(C)C (stereo not given) | -4 | 15 | 3 | 3 | 34 | 106*
SMILES | PfHsp90 yeast 2 | tim23-1 inh | NALP3 yeast inh | TIM10 inh | tim10-1 inh | SKKanGAS inh
Cc1cc(C)cc(N2C(=O)C=CC2=O)c1 | 108* | nt | nt | nt | nt | nt
Cc1cc(C)nc(NC(=O)c2cccs2)c1 | -10 | 1 | 17 | -2 | 6 | -4
Cc1ccc(/C=N/Nc2ccnc3cc(Cl)ccc23)c(C)c1 | -6 | 3 | 13 | 13 | 9 | 95*
O=C(c1ccc(CSc2ccc(Cl)cc2)cc1)N1CCCC1 | -5 | 18 | 22 | -14 | 23 | 2
Cc1c(Br)c([N+](=O)[O-])nn1CC(=O)NC1CCCCCC1 | -16 | 21 | 21 | -7 | 15 | 7
NS(=O)(=O)c1ccc(N2CCN(CCOc3ccc(Cl)cc3)CC2)nc1 | 3 | 15 | 10 | -15 | 15 | -1
COc1ccc(-n2c(/C=C3\C(=O)N(C)c4ccccc43)nc3ccccc3c2=O)cc1 | -15 | 33 | 23 | 12 | 24 | 10
COc1ccc(NC(=O)CN(C)C(=O)/C=C/c2cn(-c3ccccc3)nc2-c2ccc(C)cc2)cc1 | -17 | 28 | 12 | 20 | 23 | 58*
CCCCC(=O)NC(c1ccco1)c1c(O)ccc2ccccc12 (stereo not given) | -15 | 21 | 15 | 4 | 27 | -11
N#Cc1c(-c2ccc(F)cc2)noc1N | 14 | 20 | 11 | 26 | 32 | 4
CC(C)C(=O)Nc1c(-c2ccccc2Cl)c(=O)c2ccccc2n1C | -23 | -2 | 2 | 4 | -2 | 1
COc1cc(/C=N/NC(=O)c2cc(-c3c(C)nn(-c4ccccc4)c3C)n[nH]2)ccc1O | -5 | 21 | -4 | -6 | 22 | 87*
O=[N+]([O-])c1ccc(/C=C/c2ccc3cccc(O)c3n2)cc1 | -18 | 10 | 18 | 4 | 32 | -1
CC1=CC(C)(C)n2c(O)c(N=N)c3c(C)c(C)cc1c32 | 20 | 34 | 15 | 24 | 30 | 68*
CCOC(=O)C(=NC(C)(C)C)NNc1cc(Cl)ccc1Cl | 20 | 25 | 17 | 13 | 26 | 78*
CCc1cccc(N(C(=O)c2csnn2)C(C(=O)NC2CCCCC2)c2cccnc2)c1 (stereo not given) | -9 | 10 | 5 | 5 | 9 | 2
N=C1SC(c2ccccc2)C(=O)N1c1ncc(Cc2ccccc2)s1 (stereo not given) | -7 | -7 | 9 | 15 | 33 | 97*
CC(C)c1ccc2[nH]c3c(c2c1)CCC/C3=N\NC(=O)c1ccncc1 | 8 | 30 | 9 | 29 | -23 | 60*
Cc1cccc(COCC(CC(C)C)N2CCN(C(=O)c3ccc(C(F)(F)F)cc3)CCC2=O)c1 (stereo not given) | 11 | 20 | 9 | 16 | 7 | 10
COc1cc(/C(C)=C/c2ccccc2)c2c(c1)oc1ccccc12 | nt | nt | nt | nt | nt | 55*
COC(C(=O)Nc1ccnn1C1CCN(Cc2nccs2)CC1)c1ccccc1 (stereo not given) | 5 | -6 | -2 | 3 | -18 | 51*
C/C(N)=C(/C#N)C(=O)CSc1nc2scc(-c3ccc(F)cc3)c2c(=O)n1C | -7 | 2 | 17 | 17 | 12 | 70*
Cc1[nH]n(-c2ccccc2)c(=O)c1N=Nc1ccccc1O | 15 | 34 | 21 | -26 | 39 | 68*

Assay outcomes deposited in PubChem BioAssay by several laboratories.
